Tg IFNy HTS: T. gondii growth inhibition with IFN-gamma, primary screen, cell-based; Toxoplasma gondii growth in IFN-gamma-treated host cells; stronger effect = lower value; AID 1259416, 2018; actives 3.8% (n = 69,000); activity change, negative = inhibition, % (no concentration beside the values); in the data active means activity change below about -70%, passing the limit was not always enough;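 further: host cells are HeLa cells infected with Toxoplasma gondii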
Each line names hits and unclear results; the compound was inactive in the other large screens; ! = not confirmed by another sample. The entries come from a sample that favours hits as a whole.

CO[C@@H]1CN(C)C(=O)c2cc(NC(=O)Nc3ccccc3F)ccc2OC[C@@H](C)N(C(=O)c2cnccn2)C[C@H]1C	none
Cc1nc(C(C)C)ncc1C(=O)N1Cc2cnc(-c3ccccc3)nc2C1	none
CCCc1cc(CNC(=O)c2cc(-c3cccs3)no2)on1	none
CCOc1ccccc1C(=O)Nc1ccc(-c2nc(Cn3nc(C)c(C)c3C)c(C)o2)cc1	none
CCOc1cccc(C2c3[nH]c4ccccc4c3CCN2C(=O)c2ccc(OC)cc2)c1 (centres undefined)	Tg IFNy HTS -93
COc1cccc(-n2c(=O)c(C(=O)Nc3cc(F)ccc3F)c(O)c3cccnc32)c1	none
CCOc1ccc(C2CCCN2C(=O)c2ccc(-n3cnnn3)cc2)cc1 (centres undefined)	none
O=C(O)C1(Cc2cc(-c3ccccc3)no2)CCOCC1	none
COc1ccc(CN2C[C@@H]3CCN(C(=O)c4ccno4)CC[C@H]3S2(=O)=O)cc1	none
CCCCN(CCCNc1nc(C(=O)OCC)nc2ccccc12)c1ccccc1	Tg IFNy HTS -78
CCCNC(=O)N1CCC2(CC1)c1cccn1-c1ccc(C)cc1N2CC	none
N#Cc1cc2c(c3c1CCc1ccccc1-3)-c1ccccc1CC2	Tg IFNy HTS -80.0
O=C(c1ccccn1)N1CCC(c2cc(-c3ccccc3Cl)n[nH]2)CC1	none
CC(=O)CCc1c(C)c2cccc(C)c2[nH]c1=O	none
COc1ccc(N2CCN(C(=O)c3nc(-c4cccc(F)c4)n4c3CCCCC4)CC2)cc1	none
COc1cc2nc(N3CCCN(C)CC3)nc(NC3CCN(Cc4ccccc4)CC3)c2cc1OC	Tg IFNy HTS -88
COc1ccccc1CN(CCCn1ccnc1)Cc1ccc(F)c(F)c1	none
COC(=O)c1ccccc1NC(=S)N(CCO)Cc1cc2ccc(C)c(C)c2[nH]c1=O	none
COCC(=O)N1C[C@@H](C)[C@H](OC)CN(C)C(=O)c2ccc(NC(=O)c3ccc(-c4ccccc4)cc3)cc2OC[C@H]1C	Tg IFNy HTS -103
Cc1nc(-c2ccccc2)sc1C(=O)N1CCCc2ccccc21	none
CCc1nc(C)c(C(=O)N(C)Cc2csc(C(C)C)n2)o1	Tg IFNy HTS -91.7
Cc1nc2c(c(NC3CCN(S(=O)(=O)c4ccccc4)CC3)n1)CNC2	none
COc1ccc2c(c1)OC1(CCN(Cc3nc4sc(C)cc4c(=O)[nH]3)CC1)CC2=O	none
CO[C@H]1CCN(c2ncc(F)cn2)C[C@@H]1Cc1ccccc1	none
CCOc1ccc(NC(=O)CN2C(=O)CCc3cc(S(=O)(=O)N4CCC(C)CC4)ccc32)cc1	none
CN(CC(=O)NC1CCCCCCC1)Cc1nc(-c2cccnc2)no1	none
CCOCC1CN(CC2CCOCC2)Cc2cn(CC)nc21 (centres undefined)	none
COc1ccc(Cc2nc3ccccc3n2CCCOc2ccccc2OC)cc1OC	Tg IFNy HTS -97.4
Cc1nc(C)c(C(=O)N2CCc3cc(-c4csc(C5CC5)n4)ccc32)s1	Tg IFNy HTS -109.0
Cc1ccc(-c2coc(-c3ccc(NC(=O)Nc4ccccc4)cc3)n2)cc1	none
COc1ccc(C[C@H]2CN(C)CC[C@H]2OC)cc1	none
O=C(CN1C(=O)CCc2cc(S(=O)(=O)N3CCCC3)ccc21)Nc1ccc2c(c1)OCCO2	none
COc1ccccc1-c1cccc(-c2nc(C(=O)NCc3ccncc3)cc3c2[C@H](CCO)N([S@@](=O)C(C)(C)C)C3)c1	none
Cc1ccccc1-n1nc(C)c(CN(C)Cc2n[nH]c3c2CCCC3)c1C	Tg IFNy HTS -78
CN(C)CCNC(=O)c1nc2c(o1)CN(CC1CC1)C2	none
CC(=O)NCc1cnc(C2CCCN2CC(=O)Nc2nccs2)cc1C(F)(F)F (centres undefined)	none
Clc1ccc(C(Cn2ccnc2)OCc2c(Cl)cccc2Cl)c(Cl)c1 (centres undefined)	none
Cc1nc(-c2ccccc2)nc2c1CCN(c1cnccn1)CC2	none
CC(C)CC(=O)Nc1ccc2oc(-c3ccncc3)nc2c1	none
CC(C)(N)C(=O)N1CCCC(c2cc(Nc3cccc(F)c3)nc(-c3cccnc3)n2)C1 (centres undefined)	Tg IFNy HTS -82
CCCCN(C)C(=O)c1ccc(-c2nc(CN3CCN(c4ccccc4)CC3)c(C)o2)cc1	none
CCCN(CCC)S(=O)(=O)c1ccc(C(=O)ON=C2C3CC4CC(C3)CC2C4)cc1	Tg IFNy HTS -79
Cc1cccc(-c2nnc(-c3nc(NCc4ccc(N(C)C)cc4)c4ccccc4n3)o2)c1	none
CN(Cc1ccco1)CC1CCC2(COCCN(C(N)=O)C2)O1 (centres undefined)	none
COc1ccc(NC(=O)N2CCOCC2)cc1	none
CSc1ccc(CN(C(=O)c2ccc(C)cc2)C2(C(=O)NCc3ccccc3)CCN(C(C)=O)CC2)cc1	none
Cc1ccc(-c2cc(C(F)(F)F)nn2-c2nc(-c3ccccc3)cs2)cc1	none
COc1ccc(Cl)cc1NC(=O)c1nc(Nc2ccccc2)c2ccccc2n1	none
Cc1cc(C)nc(CN2CCC3(CCCO3)CCC2=O)n1 (centres undefined)	none
CSc1nc(C(=O)N2CCN3C(=O)CN(C)C(=O)C3C2)cs1 (centres undefined)	none
CCc1nc2ccc(NC(=O)C3(C)CC(=O)N=C4C=C(C)C=CN43)cc2[nH]1 (centres undefined)	none
CN1C(=O)c2cc(NC(=O)Cc3cccs3)ccc2OC[C@H]2O[C@H](CC(=O)NCc3ccc(-c4ccccc4)cc3)CC[C@@H]21	Tg IFNy HTS -85
CCOC(=O)c1[nH]ncc1CN1CCCN(c2cccc(OC)c2)CC1	none
Cc1ccccc1-c1noc(CN[C@@H]2c3ccccc3C[C@@H]2O)n1	none
CCCCCC(=O)Nc1ccc2c(c1)Cc1ccccc1-2	none
Fc1ccc(C(CCCN2CCN3CCCCC3C2)c2ccc(F)cc2)cc1 (centres undefined)	none
Cc1ncc(-c2ccccn2)c(C2CCC(CNC(=O)Cc3sc(C)nc3C)CC2)n1 (centres undefined)	none
CN(Cc1ccsc1)C(=O)CN1CC(=O)NC1=O	none
Cc1cccc(-c2nnc(-c3nc(NCCc4c(C)noc4C)c4ccccc4n3)o2)c1	none
FC(F)(F)c1ccncc1-c1ncc(-c2cccc(Cl)c2)o1	Tg IFNy HTS -95.1
C[C@@H]1CCCCO[C@@H](CN(C)Cc2ccc(Cl)c(Cl)c2)[C@H](C)CN([C@H](C)CO)C(=O)c2cc(NS(=O)(=O)c3cccs3)ccc2O1	none
Cc1cccc(Cn2c3c(ccc2=O)CCN(C)CC3)n1	none
O=C(O)C(Cc1ccc(F)cc1)c1ccccc1 (centres undefined)	none
O=C(O)c1cc2n(n1)CCN(Cc1ccccc1)C2	none
O=C(Cc1ccc2nc[nH]c2c1)Nc1ccc(OCc2ccccc2F)cc1	none
Cc1cc(CN2CCC3(CCCN(Cc4nccs4)C3)C2)oc1C (centres undefined)	none
Cc1noc(C)c1CN(C)C(=O)c1cccc(NCc2cccnc2)c1C	none
C=CCn1c(=S)sc2c(C(C#N)C#N)ncnc21	Tg IFNy HTS -102
O=C(Nc1cccc2nsnc12)c1sc2ccccc2c1Cl	none
Cc1occc1C(=O)N1CCC2(CC(Nc3ncccc3F)CO2)C1 (centres undefined)	none
CCOC(=O)c1c(NC2CCCC2)c2cccc(C)c2[nH]c1=O	none
O=C(NCc1cccnc1)c1ccccc1C(=O)Nc1sc2ccccc2c1Cl	Tg IFNy HTS -94
CCCN(C)C[C@H]1Oc2cc(/C=C/c3ccccc3)ccc2S(=O)(=O)N([C@H](C)CO)C[C@H]1C	Tg IFNy HTS -92
CCN1c2cc(C)ccc2-n2cccc2C12CCN(C(=O)NCC(=O)OC)CC2	none
C[C@H](CO)N1C[C@H](C)[C@H](CN(C)C(=O)c2ccccc2)Oc2cc(-c3cccc(C#N)c3)ccc2S1(=O)=O	none
Cn1ncc2c(N3CCN(C(=O)N4CCOCC4)CC3)nc(C(C)(C)C)nc21	none
Cc1nc(-c2ccc(F)cc2)sc1CCNC(=O)c1cccc(F)c1	none
